The test concerns the target Protein S100-A4 (Homo sapiens) (UniProt P26447). As to the kind of experiment: S100A4-myosin IIA binding inhibitor potency, dose response, biochemical, fluorescence polarization, cherry-picked hits (AID 687001). As to conditions: FP, S100A4/TAMRA-myosin IIA peptide binding; series mostly up to 11 µM.

SMILES strings stand for the structures. Potency and affinity values are given separately. The source made the active and inactive calls.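 The calls were made as follows: active = signal-lowering compounds whose fitted half-maximal concentration is at or below twice the top tested dose in every run; inconclusive = runs disagree, flat 30 to 70% inhibition, or poor curve fit; inactive = the rest.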

Chain of Protein S100-A4 (Homo sapiens) (P26447 whole entry, looked up): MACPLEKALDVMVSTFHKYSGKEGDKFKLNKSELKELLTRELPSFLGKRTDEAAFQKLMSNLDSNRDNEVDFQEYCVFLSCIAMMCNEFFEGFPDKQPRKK

Take `CN1c2ccc(-c3ccccc3)cc2[C@@H]2[C@@H](CCN2C(=O)c2ccccc2)[C@H]1CO`: the molecule was called inactive.

Take `CO[C@@H]1CN(C)C(=O)c2ccc(NC(=O)c3ccc4c(c3)OCO4)cc2OC[C@@H](C)N(Cc2ccc3c(c2)OCO3)C[C@H]1C`: the call was inactive. Then `Cc1ccc(NS(=O)(=O)c2ccc(-c3coc(C)n3)cc2)c(C)c1`, with “inactive”; and `COc1cc(Cl)ccc1OCc1cc(C(=O)N(C)Cc2nnc(C)o2)no1`, with “inactive”. Under `COc1ccc(CCN2CC(C(=O)NCCN3CCNC3=O)CCC2=O)cc1` (stereo not given) stands “inactive”.

With `CCC(=O)N[C@@H]1CC[C@H](CCNC(=O)Nc2ccc(C(F)(F)F)cc2)O[C@H]1CO`, the call was inactive.

With `O=C(O)CSc1c2c(nc3cc(C(=O)Nc4cccc(C(F)(F)F)c4)ccc13)CCCC2`, the call was inactive. Then `C[C@@H]1CN([C@@H](C)CO)S(=O)(=O)c2ccc(Br)cc2O[C@@H]1CN(C)Cc1ccncc1`, with “inactive”. Under `Cc1[nH][nH]c(=O)c1C(c1cc(Br)ccc1O)c1c(C)[nH][nH]c1=O` stands “inactive”; under `CCCNC(=O)c1ccc2c(c1)nc(C)n2-c1cccc(C)c1`, “inactive”. As to `CN(C)C(=O)c1cccc(-c2ccc3c(c2)[C@H]2[C@H](CCN2C(=O)C2CC2)[C@@H](CO)N3)c1`, the molecule was classed as inactive. Then `Nc1c(C(=O)Nc2ccc3c(c2)OCCO3)nnn1Cc1ccc(F)cc1`, with “inactive”. Then `O=C1CCCn2cc(nn2)COC[C@@H](Cc2ccccc2)N1`, with “inactive”. Under `COc1ccc2c3c(n(C)c2c1)[C@H](CO)N(C(=O)c1ccccc1)CC31CCN(C(=O)c2ccccc2)CC1` stands “inactive”; under `C=C[C@@H]1c2ccccc2N(S(=O)(=O)c2ccc(C)cc2)[C@H](c2ccccc2C(F)(F)F)C1(C#N)C#N`, “inactive”; under `CCN(CC)C(=O)Oc1ccc2c(c1)O/C(=C\c1ccco1)C2=O`, “inactive”. As for `CNc1nc(-c2ccc(S(=O)(=O)N3CCCCC3)cc2)cs1`, the outcome was inactive. Then `Cc1cc(NC(=O)CCC(=O)N(Cc2ccco2)C2(C(=O)NC3CCCC3)CCC(C)CC2)no1` (stereo not given), with “inactive”; and `O=C(/C=C/c1ccccc1)Nc1cc(S(=O)(=O)N2CCOCC2)ccc1N1CCOCC1`, with “inactive”; and `CCC(=O)N(C)C[C@H]1Oc2ncc(-c3ccc(C(=O)N(C)C)cc3)cc2C(=O)N([C@@H](C)CO)C[C@H]1C`, with “inactive”.

Take `O=C(Nc1ccc2ccccc2c1)c1ccccc1Cl`: the molecule was called inactive. For the molecule `O=C(CCC1CCN(C(=O)c2ccco2)CC1)NCc1ccc(F)cc1`, the molecule was called inactive. Under `C[C@@H]1CCCCO[C@H](CN(C)C(=O)NC2CCCCC2)[C@@H](C)CN([C@@H](C)CO)C(=O)c2cc(NC(=O)Nc3ccc(C(F)(F)F)cc3)ccc2O1` stands “inactive”; under `CCOc1cc(S(=O)(=O)N2CCC(c3nc4ccccc4s3)CC2)c(OCC)cc1S(=O)(=O)N1CCCCC1`, “inactive”; under `CCC(=O)N1[C@@H]2c3ccc(-c4ccncc4)c(=O)n3C[C@H]1[C@H](CO)[C@H]2C(=O)NC1Cc2ccccc2C1`, “inactive”. Under `Cn1cnc(CCNC(=O)C[C@H]2CC[C@H]3[C@@H](COC[C@@H](O)CN3C(=O)C3CC3)O2)c1` stands “inactive”; under `Cc1csc(=O)n1CC(=O)OCc1nnc(-c2ccc(Cl)cc2)o1`, “inactive”; under `COc1ccc2c(CN3CCCC3)cc(=O)oc2c1`, “inactive”. Regarding `CN(C(=O)CCc1cn(C)c2ccccc12)c1ccc(Oc2cccnc2)cc1`, the molecule was called inactive. Under `COc1cccc(NC(=O)CN(C)C(=O)c2ccc(N3CCCCC3)c([N+](=O)[O-])c2)c1` stands “inactive”. Then `C[C@@H]1CN([C@@H](C)CO)C(=O)c2cccc(NC(=O)C3CCOCC3)c2O[C@@H]1CN(C)Cc1ccc(C(=O)Nc2ccccc2N)cc1`, with “inactive”; and `CC(=O)Nc1ccc(C=NNc2nnc(NN=Cc3ccc(NC(C)=O)cc3)c3ccccc23)cc1`, with “inactive”. For `O=C(OCc1ccccc1)/C(=C/c1ccccc1Cl)NC(=O)c1ccco1`, the outcome was inactive.

Regarding `O=C(NCCNC(=O)c1cccc(O)c1)c1cccc(O)c1`, the call was inactive. Then `C[C@@H]1CN([C@@H](C)CO)C(=O)c2cc(/C=C/c3ccccc3)cnc2O[C@H]1CN(C)S(=O)(=O)c1cccs1`, with “inactive”.

These data come from PubChem BioAssay AID687001 (Broad Institute, 2013).
